Source: PubChem BioAssay
Compounds with a hit are over-represented: about 14% of the library has one in this group of screens.
HCMV antiviral: qHTS Assay for inhibitors of the human cytomegalovirus (HCMV). activity change, negative = inhibition, % at 57.5 µM. HFF cells, HCMV-luciferase reporter, 72 h; active compounds read low. hit rate 4.5% among 410,000; in the data active means activity change below about -60%; inconclusive means no clear call, values can overlap the other calls; inactive means above about -39%
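Screen run at 2 compound doses on HFFs infected with reporter HCMV, MOI 1 PFU/cell. Luciferase activity from cell lysates at 72 h post infection gave inhibition relative to buffer-only and Salinomycin wells.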
Pf growth 48h: Primary qHTS for delayed death inhibitors of the malarial parasite plastid, 48 hour incubation; P. falciparum luciferase growth in erythrocytes, 48 h; Potency, µM (titrated, usually from 28.7 µM), for inactives: at the top dose activity change, negative = inhibition, usual class: inhibitors; hit rate 5.9% among 310,000; AID 504832, 2011; further: potency means the concentration at half of the fitted maximal effect
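Read-out is firefly luciferase luminescence from an integrated reporter in P. falciparum, so falling signal marks reduced parasite growth. Infected erythrocytes were at 2% hematocrit and 0.1% parasitemia (final) in Albumax-supplemented RPMI 1640.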
Pf growth 96h: Primary qHTS for delayed death inhibitors of the malarial parasite plastid, 96 hour incubation. P. falciparum luciferase reporter growth, 96 h. Potency, µM (series often up to 28.7 µM), inactives show at the top dose activity change, negative = inhibition, actives largely listed as inhibitors. hit rate 6.9% among 320,000. AID 504834, 2011; further: potency means the concentration at half of the fitted maximal effect
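Delayed-death screen, second-generation endpoint: infected erythrocytes, 2% hematocrit, 0.05% parasitemia final; 96 hours at 37 C, 5% CO2; luciferase detection reagent; luminescence decrease equals reduced growth.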
MARV entry inh: qHTS for inhibitors of binding or entry into cells for Marburg Virus; Marburg virus pseudotyped entry inhibition, cell reporter; AID 540276, 2011; Potency, µM (top dose mostly 37.8 µM), for inactives: at the highest dose activity change, negative = inhibition, hits mostly inhibitors; hit rate 1.8% among 300,000; calls by dose curve; tested in HEK293 cells; further: potency means the concentration at half of the fitted maximal effect
Lassa entry inh: qHTS for Inhibitors of binding or entry into cells for Lassa Virus; Lassa virus pseudotype entry inhibition, cell reporter; Potency, µM (titrated, usually from 37.9 µM), without a hit: at the highest dose activity change, negative = inhibition, actives largely listed as inhibitors; hit rate 1.2% among 300,000; AID 540256, 2011; calls by dose curve; tested in HEK293 cells; further: potency means the concentration at half of the fitted maximal effect; nearly all actives have a fitted effect of over 50% in size
HCV inhibitor: qHTS Assay for Inhibitors of Hepatitis C Virus (HCV). Potency, µM (titrated, usually from 41.8 µM), for the others: at the highest dose activity change, negative = inhibition, usual class: inhibitors. hit rate 3.4% among 340,000. AID 651820, 2012. Huh7.5.1 HCVcc-Cre infection, luciferase reporter, 44 h; further: potency means the concentration at half of the fitted maximal effect
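Antiviral activity was scored by luciferase reporter output from cells infected with HCVcc-Cre (~0.5 moi) in presence of compound, 44 h infection period, cells seeded 1,000/well 4 h prior.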
The depositor's hits bear a star; ? = inconclusive; / = no result shown; [ ] = remark or other dose. Unless noted, the call rests on the fitted dose curve; in most records, active means well fitted inhibition curve with a large enough effect; inconclusive means small, poorly fitted or top-dose-only effect, or another doubt; inactive means no such curve, though single readings can be large or run the other way. On the % scale 0 is the no-effect control and ±100 the full control effect.

SMILES	HCMV antiviral	Pf growth 48h	Pf growth 96h	MARV entry inh	Lassa entry inh	HCV inhibitor
CCC(NC(=O)Nc1nnc(C(F)(F)F)s1)(C(F)(F)F)C(F)(F)F	-105.0*	1.65µM*	-43.7%	2.51µM*	7.08µM*	4.47µM*
N/C(=N\OC(=O)c1ccc(=O)n(Cc2ccccc2)c1)c1ccccn1	-0.2	13.1µM*	?	?	?	12.1%
CCOc1ccc(CCNC(=O)c2ccc(-n3c(C)cc4c3CCCC4)cc2)cc1OCC	-85.1*	/	/	/	?	/
COc1cc(CN(C(=O)c2ccc(OC(C)C)cc2)c2ccccn2)cc(OC)c1OC	-29.6	/	/	?	-13.1%[46.1 µM]	/
Cc1ccc(C(=O)NC(c2ccccc2)C(Cl)Cl)cc1 (stereo unspecified)	?	-0.2%	?	?	3.8%	?
COc1cc(NC(=O)CSC2=Nc3ccccc3N=C(c3ccc(F)cc3)C2)cc(OC)c1	-5.8	/	/	/	14.7%[46.1 µM]	/
CC(C)(Oc1ccc(Cl)cc1)C(=O)NC1CCCCC1	?	11.7µM*	-1.6%	-0.4%	0.6%[46.1 µM]	20.2%
N#Cc1c(Cl)nsc1NC(=O)c1ccccc1	-99.9*	?	0.0%	/	/	14.1µM*
COc1ccc(-c2nc(C#N)c(NCc3cccnc3)o2)cc1OC	113.1	?	10.4µM*	-2.7%	-12.3%	-18.9%
Cc1nn(-c2ccccc2)c(Cl)c1C1C(C#N)=C(N)Oc2n[nH]c(C)c21 (stereo unspecified)	-102.9*	17.8%	0.0%	26.6%	-16.0%	6.4%
Cn1nc(C(=O)OCC(=O)Nc2ccc(C(N)=O)cc2)c2ccccc2c1=O	16.5	/	/	-3.9%	13.7%	-6.6%
CCCCc1c(O)c2ccccc2n(CCCC)c1=O	8.8	2.1%	6.5%	10.8%	5.7%	8.2%
Cc1cccc(Cn2c(=O)n(Cc3ccc(C(=O)NC4CCN(Cc5ccccc5)CC4)cc3)c(=O)c3ccccc32)c1	-1.6	/	/	?	-2.0%[46.1 µM]	/
CCOc1ccccc1/C=N/Nc1ccnc(=O)[nH]1	-98.7*	?	?	?	?	11.2µM*
CSCCn1c(C(C)(C)C)cc(C(=O)O)c1C	?	-4.5%	8.28µM*	1.5%	3.7%	-4.6%
O=C(NC1CC1)c1ccc(CSCc2ccccc2Cl)o1	0.0	1.85µM*	23.7%	/	/	-8.7%
COC(=O)N/N=C/c1cccc([N+](=O)[O-])c1	31.9	61.7%	2.5%	16.0%[46.1 µM]	22.3%[46.1 µM]	-0.4%
N#CC1C(=O)NC(=O)C(C#N)C12CCCc1sccc12 (stereo unspecified)	-15.7	/	/	/	/	/
CC(C)[C@@H]1Cc2[nH]c(=S)[nH]c(=O)c2[C@H](CCc2ccccc2)O1	-18.5	/	/	/	/	/
O=c1[nH]ncc(NCCc2ccccc2)c1Cl	-24.7	13.3%	1.1%	-4.8%[46.1 µM]	-1.8%	24.4%
COc1ccc(C2c3c(oc4c(C)cc(C)cc4c3=O)C(=O)N2Cc2cccnc2)cc1OC (stereo unspecified)	/	-0.1%	9.28µM*	0.4%	/	1.2%
CCOc1ccc(Nc2cc(C)nc3ccc(C)cc23)cc1	-73.8*	/	/	?	11.2µM*	?
O=C(CCCCCn1c(=O)c2sccc2n(Cc2ccccc2Cl)c1=O)NCc1ccc2c(c1)OCO2	29.8	/	/	-0.4%[46.1 µM]	-3.6%[46.1 µM]	/
COc1ccccc1CN1CC(C(=O)NCc2cc(F)ccc2C)CCC1=O (stereo unspecified)	31.0	?	?	?	16.9%[46.1 µM]	-17.4%
COc1cc(OC)cc(-c2cc3nc(C)c(CCC(=O)NC(C)CCc4ccco4)c(C)n3n2)c1 (stereo unspecified)	14.1	9.28µM*	10.3%	?	10.0%	?
SMILES	HCMV antiviral	Pf growth 48h	Pf growth 96h	MARV entry inh	Lassa entry inh	HCV inhibitor
Nc1ccc2nc(-c3ccc(-c4nc5ccc(N)cc5[nH]4)cc3)[nH]c2c1	24.4	11.7µM*	2.33µM*	/	/	1.7%
CC(C)(C)NC(=O)C(c1ccc(O)cc1)N(Cc1ccco1)C(=O)Cn1nnc(-c2cccs2)n1 (stereo unspecified)	-39.7	13.1µM*	-11.9%	?	-20.1%	0.5%
CCCCc1c(CCC)c(=N)c2ccccc2n1C	-98.1*	?	0.8%	?	?	?
Cc1ccc(Nc2cc(C)nc3ccc(C)cc23)cc1	-39.2	-105.4%	0.0415µM*	11.2µM*	?	?
COC(=O)C(Cc1c[nH]c2ccccc12)NC(=O)COc1ccc(Cl)cc1Cl (stereo unspecified)	140.4	/	/	/	-17.6%[46.1 µM]	/
Cc1ccc(C(=O)NC2CC(C)(C)NC(C)(C)C2)cc1Cl	22.1	0.9%	-20.8%	?	17.7%[46.1 µM]	-1.6%
CCOc1ccccc1NC(=O)C(OC(=O)C1CC1)c1ccccc1 (stereo unspecified)	?	?	-11.7%	0.5%[46.1 µM]	3.2%	-14.0%
CC(=O)c1cccc(Oc2cc(NN3CCCCC3)c([N+](=O)[O-])cc2[N+](=O)[O-])c1	-36.8	-9.2%	11.7µM*	/	/	8.91µM*
Fc1ccc(NCc2nnc3n2CCCCC3)cc1Cl	6.6	/	/	/	-22.2%[46.1 µM]	/
CCCOc1ccc(CNC(=O)C2CCN(C(=O)c3sccc3-n3cccc3)CC2)cc1	-33.8	/	/	-7.9%[46.1 µM]	/	/
Cc1cc(=O)[nH]c2nnc(SCc3ccccc3F)n12	2.9	/	/	/	-12.8%[46.1 µM]	/
C=CCOc1ccc([C@H]2/C(=C(/O)c3ccc(F)cc3)C(=O)C(=O)N2CCCN(C)C)cc1	/	/	/	21.4%	/	/
COc1ccc(-c2noc(C(C)NC(=O)c3ccco3)n2)cc1 (stereo unspecified)	-23.7	/	/	1.7%[46.1 µM]	23.7%[46.1 µM]	/
CCN1C(=O)c2cccc3c(NC(=O)c4ccc(S(=O)(=O)N(C)C)cc4)ccc1c23	177.0	11.7µM*	10.4%	-22.8%	?	-26.0%
C=CCNC(=O)CN(c1cc(Cl)ccc1OC)S(=O)(=O)c1ccc(C)c([N+](=O)[O-])c1	-2.8	2.62µM*	85.6%	-0.4%[46.1 µM]	-5.5%	4.4%
CC1(C(=O)O)CCCN(C(=O)c2ccc(OC(F)F)cc2)C1 (stereo unspecified)	-2.4	/	/	/	/	/
Cc1ccc(SCC(=O)OCC(=O)NCCc2ccc(S(N)(=O)=O)cc2)c(C)c1	-10.5	/	/	3.4%[46.1 µM]	-1.7%[46.1 µM]	10.4%
CC#CCN1c2ccccc2[C@]23CCC(=O)N(Cc4ccco4)C2=NC(C(=O)OC)=C(C(=O)OC)[C@H]13	/	/	/	-44.4%[14.2 µM]	/	/
COc1ccc(-c2nc3sc(CCNC(=O)Cc4ccc(F)cc4)c(C)n3n2)cc1	63.7	/	/	/	5.7%[46.1 µM]	/
COc1ccc(CCNC(=O)c2ccc3nc(Cc4ccccc4)oc3c2)cc1OC	-17.2	/	/	/	?	/
COC(=O)c1ccccc1NC(=O)C(C)Oc1ccccc1 (stereo unspecified)	17.6	7.38µM*	1.1%	-12.9%	13.7%	-14.0%
C[C@H]1CN=C(N(C)C)N1CCc1ccccc1	-66.6*	2.3%	0.0%	/	/	6.6%
